# Bioassay records as filed in PubChem.
# Compounds with a hit are over-represented: about 10% of the library has one in this group of screens.
# GPT2 inh: Primary qHTS assay for inhibitors of Glutamate pyruvate transaminase 2 (GPT2) | Potency, µM (titrated, usually from 57.7 µM), inactives show at the top dose activity change, negative = inhibition, actives largely listed as inhibitors | Alanine aminotransferase 2 (Homo sapiens), Q8TD30 | Recombinant GPT2, coupled pyruvate oxidase/HRP Amplex Red fluorescence | 100,000 tested, 0.25% active | AID 1671188, 2021; also: % is scaled to controls: 0 for no effect and ±100 for the full control effect; nearly all actives have a fitted effect of over 60% in size
#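 Fluorescence of coupled pyruvate oxidase/HRP/Amplex Red system (50uM Amplex, 30 min, dark) reports pyruvate formed by GPT2. Enzyme reaction: 10ng/uL GPT2, 2mM L-alanine, 250uM a-KG, 30 min room temperature, pH 7.5; 50uM AOA control.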
# NIH3T3 tox: Cytotoxic Profiling in NIH 3T3 Cell Line of Diverse Libraries Using Quantitative High-Throughput Screening | Potency, µM (series often up to 96.7 µM), without a hit: at the highest dose activity change, negative = cytotoxicity, usual class: inhibitors | 94,000 tested, 4.3% active | NIH 3T3 viability, CellTiter-Glo ATP luminescence, 48-72 h; also: % is scaled to controls: 0 for no effect and ±100 for the full control effect; nearly all actives have a fitted effect of over 55% in size
#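 First NIH 3T3 cells are plated at 400 cells/well; next compound is pinned in; then plates incubate 48 or 72 hr at 37 °C; finally CellTiter-Glo is added and luminescence read after 10 min.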
# HEK cytotox: Cytotoxic Profiling in HEK 293 Cell Line of Diverse Libraries Using Quantitative High-Throughput Screening; HEK 293 viability, ATP luminescence (CellTiter-Glo), 48-72 h; AID 1345083, 2018; 94,000 tested, 6.6% active; Potency, µM (titrated, usually from 115 µM), inactives show at the highest dose activity change, negative = cytotoxicity, most hits filed as inhibitors; also: % is scaled to controls: 0 for no effect and ±100 for the full control effect; nearly all actives have a fitted effect of over 60% in size
#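 CellTiter-Glo luminescence (cellular ATP) was read after 48 or 72 hr of compound exposure at 37 degree Celsius. Cells were HEK 293 plated at 250 cells/well.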
# Luciferase inh: Firefly luciferase inhibition profiling of diverse chemical library using quantitative high-throughput screening | Luciferin 4-monooxygenase (Photinus pyralis), P08659 | purified P. pyralis luciferase, luminescence, biochemical | Potency, µM (titrated, usually from 115 µM), hits mostly inhibitors | 76,000 tested, 2.5% active; also: % is scaled to controls: 0 for no effect and ±100 for the full control effect; nearly all actives have a fitted effect of over 65% in size
# Target sequence (P08659 whole entry, looked up): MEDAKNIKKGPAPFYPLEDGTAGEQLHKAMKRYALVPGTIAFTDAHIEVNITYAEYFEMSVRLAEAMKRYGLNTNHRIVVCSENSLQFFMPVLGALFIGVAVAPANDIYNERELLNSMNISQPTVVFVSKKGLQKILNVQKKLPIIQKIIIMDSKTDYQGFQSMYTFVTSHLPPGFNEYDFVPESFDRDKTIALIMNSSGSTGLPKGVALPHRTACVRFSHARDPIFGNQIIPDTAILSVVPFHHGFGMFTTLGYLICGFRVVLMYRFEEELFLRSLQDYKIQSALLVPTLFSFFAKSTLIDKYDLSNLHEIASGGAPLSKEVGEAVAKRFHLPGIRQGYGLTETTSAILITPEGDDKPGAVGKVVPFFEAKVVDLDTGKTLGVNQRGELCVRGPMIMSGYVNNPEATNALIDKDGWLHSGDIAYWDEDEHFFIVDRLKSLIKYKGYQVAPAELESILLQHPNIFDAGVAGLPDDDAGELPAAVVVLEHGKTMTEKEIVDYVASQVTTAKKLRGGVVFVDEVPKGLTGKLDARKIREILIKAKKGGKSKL
#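 Luminescence read by CCD imaging after purified firefly luciferase (10nM final) was added to substrate buffer holding 10uM D-luciferin and 10uM ATP, pH 7.5, pre-dosed with compound.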
# hNpr1 antagonist: Natriuretic polypeptide receptor (hNpr1) antagonism - Primary qHTS. Atrial natriuretic peptide receptor 1 (Homo sapiens), P16066. HEK293 hNpr1 GloSensor cGMP, ANP-stimulated luminescence. Potency, µM (highest dose often 46.3 µM), inactives show at the highest dose activity change, negative = inhibition, hits mostly inhibitors. 76,000 tested, 1.6% active. AID 1347048, 2019; calls by dose curve; also: % is scaled to controls: 0 for no effect and ±100 for the full control effect; nearly all actives have a fitted effect of over 60% in size
#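 Compound pre-incubated 30 min at room temperature on GloSensor-loaded HEK293 cells stably carrying hNpr1 and the pGS-40F cGMP biosensor. Stimulation uses hNppA at 0.1 nM final; luminescence is taken at baseline and 20 min post-agonist.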
# NPR1 antag cnf: Natriuretic polypeptide receptor (hNpr1) antagonism - Confirmation. shares compounds with hNpr1 antagonist. HEK293 hNpr1 cGMP GloSensor luminescence, ANP-stimulated. Potency, µM (series often up to 57.6 µM), for the others: top-dose activity change, negative = inhibition, hits mostly inhibitors. 1,400 tested, 76% active. AID 1347044, 2019; calls by dose curve; also: nearly all actives have a fitted effect of over 70% in size
# Npr2 selectivity: Natriuretic polypeptide receptor (hNpr2) antagonism - Subtype selectivity assay; shares compounds with hNpr1 antagonist; HEK293 hNpr2 GloSensor cGMP luminescence, CNP-stimulated; Potency, µM (highest dose often 57.6 µM), for inactives: at the top dose activity change, negative = inhibition, actives largely listed as inhibitors; 1,400 tested, 67% active; AID 1347046, 2019; calls by dose curve; also: nearly all actives have a fitted effect of over 70% in size
# FLuc inh counter: Natriuretic polypeptide receptor (hNpr1) antagonism - Confirmation firefly luciferase (FLuc) inhibition counterscreen; shares compounds with hNpr1 antagonist; purified FLuc enzyme, luminescence, Km substrate; Potency, µM (doses to about 57.6 µM), without a hit: top-dose activity change, negative = inhibition, most hits filed as inhibitors; 1,400 tested, 0.7% active; also: 0% is about no effect
# GloSensor cGMP: Natriuretic polypeptide receptor (hNpr1) antagonism - Counterscreen GloSensor control cell line. 1,400 tested, 69% active. shares compounds with hNpr1 antagonist. Potency, µM (doses to about 57.6 µM), inactives show top-dose activity change, negative = inhibition, most hits filed as inhibitors. AID 1347051, 2019. HEK293 GloSensor cGMP, SNP-stimulated, luminescence; calls by dose curve; also: % is scaled to controls: 0 for no effect and ±100 for the full control effect; nearly all actives have a fitted effect of over 70% in size
# Starred values were filed as active, the others as inactive; i = inactive; ? = inconclusive; . = not tested or not shown; [ ] = remark or other dose. Unless noted, calls follow the shape of the dose curve; as a rule, active = well fitted curve in the direction sought with a large enough effect; inconclusive = small, poorly fitted or top-dose-only effect, or another doubt; inactive = no such curve, though single readings can be large; an effect the other way counts as inactive or inconclusive. Potency is read from the fitted curve at half-maximal effect.
SMILES,GPT2 inh,NIH3T3 tox,HEK cytotox,Luciferase inh,hNpr1 antagonist,NPR1 antag cnf,Npr2 selectivity,FLuc inh counter,GloSensor cGMP
c1ccc(Nc2cc3c(cn2)CN(Cc2c[nH]c4ccccc24)CCN3)cc1,?,25µM*,?,i,?,11µM*,6.3µM*,-25%[86.2 µM],?
O=C(NC[C@H]1COCc2nc3cc(C(F)(F)F)ccc3n21)c1ccccn1,i,-19%[138 µM],-20%[172 µM],i,-18%[70.6 µM],.,.,.,.
Cc1cc(C)n(Cc2ccc(C(=O)N3CC[C@H](CO)[C@H](O)C3)cc2)n1,-5%,0%,3%,i,2%,.,.,.,.
CN1c2cc(C(=O)Nc3ccc(Cl)c(F)c3)ccc2C(=O)N2CCCCC21 (stereo unspecified),1%,?,?,?,-2%,.,.,.,.
CN1CCN(c2ccc(OC(F)(F)F)c(Nc3ncc4c(n3)-c3c(c(C(N)=O)nn3CCO)CC4)c2)CC1,i,.,.,.,.,.,.,.,.
O=C(Cc1ccsc1)Nc1ccc2c(N3CCCC3)ncnc2c1,i,?,?,i,-2%,.,.,.,.
c1ccc(CCCN[C@H]2CO[C@H]3[C@@H]2OC[C@@H]3n2cc(-c3ccccc3)nn2)cc1,-2%[88.5 µM],?,?,i,10µM*,16µM*,20µM*,0%[86.2 µM],16µM*
CSc1ccc(CNC(=O)C2CCN(c3cc(C(F)(F)F)ncn3)CC2)cc1,4%,?,?,i,13µM*,19µM*,22µM*,4%,15µM*
Cc1ccc(S(=O)(=O)N2CCc3c(C(=O)NCc4ccccn4)cccc32)cc1,-9%,?,?,i,11µM*,24µM*,24µM*,-7%,31µM*
COc1cccc(NC(=O)Cc2c[nH]c3ncc(-c4cccnc4OC)cc23)c1,?,28µM*,50µM*,i,?,40µM*,?,-10%[86.2 µM],?
CN(Cc1cc(C[C@@H]2C[C@H](NC(=O)COc3ccccc3)C2(C)C)no1)c1ccccc1,-9%[88.5 µM],?,?,i,?,.,.,.,.
Cc1cccc(OCC(=O)N2CCC[C@H]2c2nc(-c3ccc(F)cc3)n[nH]2)c1,i,?,?,.,.,.,.,.,.
Cc1cc(C)c(CNC(=O)c2nc(-c3cncnc3)cc3c2ccn3C(C)C)c(=O)[nH]1,i,?,?,i,5%[70.6 µM],.,.,.,.
CCN(CC)C(=O)N1CC(Oc2ccc(-c3noc(COC)n3)cc2)C1,-8%,?,?,i,10µM*,9.7µM*,8.6µM*,3%,6.9µM*
Cc1nn2c(c1-c1ccccc1Oc1ccccc1)N(C(=O)c1ccc(F)cc1)CCC2,1%[88.5 µM],?,?,i,-8%[70.6 µM],.,.,.,.
Cc1nn(-c2ccccn2)c(C)c1[C@@H]1C=C[C@@H](NC(=O)CCC(=O)O)C1,i,-9%[174 µM],-23%[172 µM],i,0%[70.6 µM],.,.,.,.
Cc1nn(-c2ccccc2)c2c1C(C(C)C)N(C1CN(C(=O)c3ccccn3)C1)C2=O (stereo unspecified),.,?,-28%,.,.,.,.,.,.
Cc1nc(N2CCC(NC(=O)Cc3ccccc3Cl)CC2)cc(C(F)(F)F)n1,0%,?,?,i,10µM*,19µM*,17µM*,2%,11µM*
Cc1cccc(CN2CCc3c(sc4ncnc(N(C)C)c34)C2)c1,?,?,?,i,4%,.,.,.,.
Cc1cc(C)cc(-c2cccc(CN)c2)c1,i,40µM*,56µM*,.,.,35µM*,31µM*,5%[86.2 µM],?
CC1=C[C@@H](CN2CCN(c3ncccn3)CC2)[C@H](C(C)C)C[C@H]1Cc1nnc(-c2ccccc2F)o1,1%,40µM*,32µM*,i,-21%,?,?,-2%,27µM*
Cc1ccc(-c2ccc(O)cn2)c2cccnc12,?,-41%,?,i,?,?,?,-3%,?
COc1ccc(CN2C(=O)[C@@H]3C[C@@H](CN3C3CCCC3)Oc3ccccc32)cc1,-10%[88.5 µM],?,?,i,?,-23%[86.2 µM],?,-5%[86.2 µM],-5%[86.2 µM]
Cc1ccc(C2Cn3nnc(C(=O)N4CCC(C(=O)NCc5ccccc5C)CC4)c3CO2)cc1 (stereo unspecified),i,i,17%,i,3%,.,.,.,.
O=C(CN1CCCc2nc(-c3ccccc3)ncc2C1=O)NCCc1c[nH]c2ccccc12,3%,?,?,i,10µM*,27µM*,?,-10%,22µM*
CCOc1ccccc1C(=O)N1CCC(Cc2nc(-c3ccc(OC)cc3)no2)CC1,i,?,?,i,11µM*,24µM*,22µM*,1%,24µM*
CCCS(=O)(=O)N1CC(Oc2ccc(-c3noc(-c4cccnc4)n3)cc2)C1,3%,?,?,i,14µM*,19µM*,17µM*,-19%,15µM*
